# Reference: ChEMBL document CHEMBL3988442, “University of Dundee, Small-Polar-MMV Screening Library” (2021)
# Among all 48,000 compounds or so, about 13,000 (27%) showed an effect of 50% or more. This is one part of the list.
# Tested on: Wolbachia pipientis
# Experiment: Anti-Wolbachia Cell-Based Screen
# Type: functional
# Parameters: scale not given: in the data most compounds retested in dose-response had high values
# Conditions: 5 µM
row,SMILES,Percent Effect [%]
1,CN(Cc1ccc(C(=O)NCC2COCCO2)c(=O)[nH]1)CC(C)(C)C (stereo not given),-4.558
2,COc1ccc2c(c1)CN(CC1CC1)C(=O)CCN2CC(C)(C)O,98.75
3,CCC(C(=O)NCc1csc(-c2ncccn2)n1)n1cccn1 (stereo not given),6.719
4,O=C(c1coc(COc2ccccc2F)n1)N1CCCO1,104.9
5,CN(CCc1cnn(C)c1)C(=O)Cn1c(=O)[nH]c2ccccc21,117.9
6,CC(NC(=O)N1CCN(c2ccc(Cl)cc2)CC1)C(=O)N1CCSCC1 (stereo not given),-1.833
7,Cc1ccc(C(=O)NC2CCCCNC2=O)c(=O)[nH]1 (stereo not given),-8.505
8,Cc1ncsc1-c1nc(-c2cccc(CN3CCOCC3)c2)no1,1.772
9,CC(NC(=O)c1cccc(CN2CCN(C)CC2)c1)c1nccs1 (stereo not given),12.68
10,CC(C)(C)OC(=O)N[C@H]1CCN(c2cncc(Br)c2)C1,4.915
11,COCCN(Cc1nccs1)c1nc2c(s1)c(C)nn2C,-7.769
12,CCCc1nc(C)cc(N2CCC3(CCC(=O)N(C4CC4)C3)CC2)n1,-0.6506
13,Cc1cnn(C2CCCN(C(=O)c3ccc(-n4ccnc4)cc3)C2)c1 (stereo not given),97.92
14,c1cncc(-c2nc3c(c(NCC4(c5ccncc5)CC4)n2)CCC3)c1,-14.36
15,O=C(c1cnc(NCc2sccc2Br)c(Cl)c1)N1CCCCC1,-7.953
16,Cc1nc(N2CCN(C(=O)c3ccsc3)CC2)c2cnn(C)c2n1,2.047
17,CCCS(=O)(=O)N1CC[C@H]2O[C@H](c3nnc(C)o3)CC[C@H]21,-25.7
18,Cc1cc(C)n(CC2CCCN2C(=O)c2c[nH]c(=O)c(Cl)c2)n1 (stereo not given),130
19,O=C1COC[C@H]([C@H](O)c2ccc(NC(=O)c3cccnc3)cc2)N1,-8.221
20,CC(C)c1nnc2n1CCN(C(=O)c1ccccc1OCC1CC1)C2,-3.948
21,CN(CC(=O)N(C)C)Cc1ccc(C#N)cc1F,-6.679
22,O=c1ccc2c([nH]1)CCC(NCc1ccncc1)C2 (stereo not given),106.2
23,Cc1ccc(C(=O)N2CCSCC2)cc1NC(=O)NCCO,-7.623
24,CN1CCC(c2cccc(-c3ccc(C(=O)O)cc3)n2)CC1,143.4

row,SMILES,Percent Effect [%]
1,COC(=O)c1ccc(Cl)c(CN(C)Cc2ncnn2C)c1,-12.36
2,Cc1csc(CCCNC(=O)NC2CC(=O)N(C(C)(C)C)C2)n1 (stereo not given),79.6
3,CCCN1CCN(S(=O)(=O)c2ncn(C)c2Cl)CC1,1.683
4,CN(CC(=O)NC(C)(C#N)C1CC1)Cc1nc2ccccc2n1C (stereo not given),-1.45
5,CCOCCN1CCC(c2cncc(C)n2)CC1,133
6,O=C(NC[C@H]1OC[C@@H]2CCN(c3ncccn3)C[C@@H]21)c1ccnnc1,8.157
7,COc1ncnc(N)c1CNCCc1ccc(-n2cccn2)cc1,93.72
8,Cc1cc(-n2nc(C)nc2-c2cn(CCN)nn2)ccn1,-45.52
9,CN(CCCNc1cc(N2CCCC2CO)ncn1)S(C)(=O)=O (stereo not given),-14.7
10,CC(=O)N1N=C(c2ccccc2)OC1C(=O)NCCOc1ccccc1 (stereo not given),130.7
11,CC(C)(C)C(C#N)NC(=O)c1ccc(Oc2cccnc2)cc1 (stereo not given),2.212
12,CCOCCCC(=O)NC1CCN(C(C)c2ccccc2)CC1 (stereo not given),-0.8786
13,CC(C)NC(=O)C1CN(C(=O)Nc2ccccc2)CC12CCOCC2 (stereo not given),0.6544
14,COCc1ncc(CN2CC(Oc3c(C)cccc3C)C2)cn1,2.359
15,Cc1noc([C@@H]2CCO[C@@H]3CCN(C(=O)Cc4ccsc4)C[C@@H]32)n1,6.284
16,CC(C)(C)c1cn(C2CCN(C(=O)c3cncnc3)CC2)nn1,8.941
17,CC(C)[C@@H]1CN(Cc2cnc3c(S(C)(=O)=O)cnn3c2)C[C@H]1N(C)C,-1.352
18,O=C1CCCc2occ(C(=O)N3CCCC(O)(CO)C3)c21 (stereo not given),-7.191
19,CCOc1ccc(C(=O)N2C[C@H]3CC[C@@H]2CN(C(=O)C2CCC2)C3)cc1,-22.33
20,Cn1c(CO[C@H]2CN(S(C)(=O)=O)C[C@H]2F)nc2ccccc21,0.03029
21,O=C(C1CCOCC1)N1CC[C@@H](O)[C@@H]1Cc1ccncc1,93.36
22,O=C(c1ccccc1F)N(CCCO)S(=O)(=O)c1cccs1,2.629
23,Cc1cccc(OC2CCN(C(=O)NCc3cc[nH]n3)CC2)c1C,-1.831
24,CCOCC(=O)NCc1cc(C2CC2)n(C2CCCC2)n1,2.551

row,SMILES,Percent Effect [%]
1,CCCS(=O)(=O)CCN1CCN(c2cc(F)ccc2F)CC1,-4.475
2,Cc1ccccc1C(=O)N1CCCn2cnc(CN3CCCC3=O)c2C1,104.2
3,Cc1ccc(NC(=O)N2CCCN(C(N)=O)CC2)s1,-6.622
4,O=C(NC1CCCN(c2ccc(OC(F)F)cc2)C1)c1ccon1 (stereo not given),12.05
5,O=C(NC[C@]12COC[C@H]1CN(Cc1nccs1)C2)N1CCCC1.O=C(O)C(F)(F)F,28.78
6,CC(NC(=O)NCc1ccc(Cl)s1)c1ccccn1 (stereo not given),3.359
7,COC(=O)c1cc2c(OC)c(C)c(OC)cc2[nH]1,95.02
8,CC(C)(C)c1noc(CNc2ccccc2N2CCC(O)CC2)n1,-3.978
9,NC(=O)CN1CCCC1c1csc(Nc2cnccn2)n1 (stereo not given),66.85
10,CC1=C[C@@H](CN2CCCC2)[C@H](C(C)C)C[C@H]1Cc1nnc(C)o1,-4.134
11,Fc1ccc(Nc2ccc(C3CCN(Cc4ncc[nH]4)CC3)nc2)nc1,114.5
12,Cn1ccnc1CN1CCN(CC(O)c2cccc(F)c2)CC1 (stereo not given),1.006
13,Cc1ncc2c(n1)CN(C(C(N)=O)c1ccc(F)cc1)CC2 (stereo not given),-2.692
14,O=C(O)C(=O)O.c1cncc(-c2noc(C3CN(Cc4cccs4)C3)n2)c1,13.98
15,CCN(C)CC(C)Cn1cnc(-c2ccccc2)c1C (stereo not given),25.31
16,O=C(C[C@@H]1COC[C@H]2CN(C(=O)c3cccnc3)C[C@@H]12)N1CCCC1.O=C(O)C(F)(F)F,97.49
17,CC(C)N1CCO[C@@H]2CN(C(=O)NCc3ccccc3)CC[C@@H]2C1.O=C(O)C(F)(F)F,99.72
18,CCCn1ncc(C(=O)NCc2n[nH]c3c2CCCCC3)c1C,-11.8
19,CCOCCCNC(=O)c1cccn1Cc1cccnc1,-15.39
20,O=C(c1cc2c(s1)CCCCC2)N1CCC(c2ncc[nH]2)CC1,88.07
21,Cn1cccc1C(=O)NC1CCN(c2ccc(OC(F)(F)F)cc2)CC1,-13.65
22,CCOc1ccccc1NC(=O)CN(C)Cc1ccccc1Cl,6.554
23,O=S(=O)(c1cc(F)ccc1F)n1cc(Cl)cn1,95.85
24,O=S(=O)(NCCNc1ccc(-n2cccc2)nn1)c1cccs1,19

row,SMILES,Percent Effect [%]
1,Cc1nc(CN2CCCN(C(=O)c3ccccn3)CC2)oc1C,3.458
2,Cn1cccc1C(=O)N1C[C@H]2CN(CC3CC3)C(=O)[C@H]2C1,-15.38
3,O=C(NCCN1CCCC1)c1cc2c(s1)CCN2C(=O)c1ccccc1,91.37
4,Cc1cc(N2CCc3c(nc(C(C)C)n3C)C2)nc(N)n1,12.43
5,CC(C)CCN1CCc2c(C(=O)N(C)Cc3ccccn3)nn(C)c2C1.O=C(O)C(F)(F)F.O=C(O)C(F)(F)F.O=C(O)C(F)(F)F,7.035
6,CCN(CC)C(=O)[C@@H]1C[C@@H](n2cc(-c3ccccn3)nn2)CN1,-7.154
7,CN(C)CC(=O)N1CCc2sc(C(=O)N3CCN(C)CC3)cc21,110.2
8,O=C(NC[C@H]1OC[C@@H](NC2CCCCC2)[C@@H]1O)c1cccs1,2.272
9,Cc1n[nH]c(C2CN(C(=O)c3ccc4c(c3)CCCC4)CCO2)n1 (stereo not given),-29.36
10,Cc1ncc(C(=O)NCCNc2ncnc3sccc23)s1,-47.31
11,Cn1ccc(CS(=O)(=O)Cc2ccccc2)cc1=O,-1.625
12,Cc1nc(C2CCCN2C(=O)CCCOc2ccccc2C)no1 (stereo not given),3.026
13,Cc1cnn(CCNCC(O)COc2ccc(C#N)cc2)c1 (stereo not given),-2.958
14,CSCC(=O)NC1CCN(C(C)c2ccccc2)CC1 (stereo not given),-9.489
15,COC(=O)CN1Cc2cc3c(cc2NCCC1=O)OCO3,87.85
16,Cc1ccccc1-c1csc2c(=O)[nH]c(N3CCCC(C(=O)O)C3)nc12 (stereo not given),12.14
17,CCCN1CCCC2(CCN(S(=O)(=O)c3cccnc3)C2)C1=O (stereo not given),3.088
18,COC(=O)N1CCCCC1C(=O)N1CCC(c2ccncc2)CC1 (stereo not given),-8.744
19,CC(C)COC(C)C(=O)NCCNC(=O)C(C)C (stereo not given),90.67
20,N#Cc1cccc(S(=O)(=O)N2CCCCC2CCN2CCCC2=O)c1 (stereo not given),2.931
21,Cc1cnn(CC2CCCN2C(=O)c2ccc(OC(C)C)nc2)c1 (stereo not given),-7.33
22,CC(C)c1ccc(CNC(C)c2ccc(S(=O)(=O)N(C)C)cc2)cc1 (stereo not given),1.332
23,Cc1nccc(-c2ccccc2)c1C(=O)N1CCC2(CCCO2)CC1,-10.01
